For 21 compounds, growth inhibition results are on record in PubChem BioAssay (NCI).

The panel holds about 79,000 compounds, 15% with a hit somewhere; the sample as a whole holds those more often. Unmarked numbers belong to inactive results. Calls of active or inactive are those of the source. Cut-off read from the data, not from the text of the source: active = growth inhibition above about 70%; inactive = the rest.

Experiment [1] is described as follows: NCI Yeast Anticancer Drug Screen. Data for the rad50 strain (AID 155).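 Note: 0% = growth of vehicle-only cultures of the same strain.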 Particulars: S. cerevisiae rad50 strain growth inhibition; at 50.0 µM; active compounds read high. A digest of the protocol: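 DNA repair mutant yeast, compound exposure, growth read-out; inhibition is taken relative to vehicle.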
Experiment [2] in a line: NCI Yeast Anticancer Drug Screen. Data for the mec2-1 strain (AID 157). As to conditions: S. cerevisiae mec2-1 strain, at 50.0 µM, active compounds read high. An outline of the steps: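 Mutant yeast (mec2-1) grown with compound; growth inhibition relative to vehicle control reported.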
Experiment [3] is described as follows: NCI Yeast Anticancer Drug Screen. Data for the sgs1 mgt1 strain (AID 161).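 Note: 0% = growth of cultures given vehicle only.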 As to conditions: S. cerevisiae sgs1 mgt1 strain, at 50.0 µM, active compounds read high. A digest of the protocol:
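Compounds are added to genetically altered yeast, and growth is compared with cultures given vehicle alone to give percent inhibition.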

Experiment [4] can be described thus: NCI Yeast Anticancer Drug Screen. Data for the cln2 rad14 strain (AID 165).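 Note: 0% = growth equal to vehicle treated cultures.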 As to conditions: S. cerevisiae cln2 rad14 strain, at 50.0 µM, active compounds read high. An outline of the steps: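 Readout is yeast growth inhibition versus vehicle-treated controls, using a strain with cln2 and rad14 alterations exposed to compound.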
A short description of experiment [5]: NCI Yeast Anticancer Drug Screen. Data for the bub3 strain (AID 167). Particulars: S. cerevisiae bub3 mutant strain, at 50.0 µM, active compounds read high. A digest of the protocol:
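In this screen, a yeast mutant lacking normal mitotic checkpoint function is challenged with compound. Relative growth versus vehicle gives the inhibition value.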

The nature of experiment [6]: NCI Yeast Anticancer Drug Screen. Data for the mlh1 rad18 strain (AID 175). As to conditions: S. cerevisiae mlh1 rad18 strain growth inhibition; at 50.0 µM; active compounds read high. An outline of the steps:
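Genetically defined yeast (DNA repair-deficient) exposed to compounds; growth inhibition determined relative to vehicle.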

With `Clc1ccc(-c2nnc(-c3ccc4ccccc4c3)o2)cc1Cl`, the growth inhibition in experiment [1] was 3.25%; in experiment [2] it was -28.9%; in experiment [3], 7.15%; in experiment [4], 11.8%; in experiment [5], -14.9%; in experiment [6] it was -6.2%.
For the compound `CCCOC(=O)CCCCCC1CCCCC1`, the growth inhibition in experiment [1] was 15.2%; in experiment [2] it was 6.1%; in experiment [3], -5.8%; in experiment [4], -33.1%; in experiment [5], -8.1%; in experiment [6], 8%.
As for `Cc1ccc(Cc2nn(C)c(=O)n2-n2cccc2)cc1`, the growth inhibition was -37.1% in experiment [1]; -13.7% in experiment [2]; -10% in experiment [3]; -1.7% in experiment [4]; -19.1% in experiment [5]; -7.45% in experiment [6].
As for `COc1ccc(C(C#N)CC(=O)c2ccccc2)cc1` (stereo unspecified), the growth inhibition in experiment [1] is 6.4%; in experiment [2], 10.9%; in experiment [3], 0.95%; in experiment [4], 4.45%; in experiment [5], -2.6%; in experiment [6], -8.35%.
Take `Cc1ccc(C(CCCl)OC(C)C)cc1` (stereo unspecified): the growth inhibition was 7% in experiment [1]; 7.35% in experiment [2]; 22% in experiment [3]; 25.2% in experiment [4]; 22.6% in experiment [5]; 17.8% in experiment [6].
As for `CC(=O)Nc1ccc(S(=O)(=O)N/N=C/C(=O)O)cc1`, the growth inhibition in experiment [1] is -15.6%; in experiment [2], -32.4%; in experiment [3], -40%; in experiment [4], -22.4%; in experiment [5] it was 5.4%; in experiment [6], -16.6%.
On to `NC(=O)N/N=C/C(/C=N/NC(N)=O)[N+](=O)[O-]`, for which the growth inhibition in experiment [1] was -3.8%; in experiment [2] it was -7.4%; in experiment [3], -10.3%; in experiment [4], -1.75%; in experiment [5], -14.6%; in experiment [6] it was 6.8%.
For `C[n+]1cccc2cc(Br)ccc21`, the growth inhibition was -5.3% in experiment [1]; -8.6% in experiment [2]; -13.2% in experiment [3]; 9.7% in experiment [4]; 11.6% in experiment [5]; -15.5% in experiment [6].
On to `CCOC(=O)NC(Nc1ncccn1)(C(=O)OCC)C(F)(F)F` (stereo unspecified), for which the growth inhibition in experiment [1] is -28.9%; in experiment [2], -29.4%; in experiment [3] it was -77.3%; in experiment [4], -15.6%; in experiment [5], -39.8%; in experiment [6] it was -34.9%.
Consider `COc1nc2c(c(O)c(C)c(=O)n2OC2OCC(OC(C)=O)C(OC(C)=O)C2OC(C)=O)c(=O)n1C` (stereo unspecified), for which the growth inhibition in experiment [1] was -0.15%; in experiment [2], -19.4%; in experiment [3], -30.6%; in experiment [4] it was -1.85%; in experiment [5], -10.3%; in experiment [6], -20.8%.
Take `CCOC(=O)c1sc(SC)nc1NC(=O)c1ccc([N+](=O)[O-])cc1`: the growth inhibition in experiment [1] was -13.4%; in experiment [2], -8.55%; in experiment [3], -53%; in experiment [4], -1.3%; in experiment [5] it was -20.5%; in experiment [6] it was -3.85%.
`C=CC(C)Cc1ccccc1` (stereo unspecified): the growth inhibition in experiment [1] is 2%; in experiment [2] it was 1.05%; in experiment [3], 7.85%; in experiment [4] it was 24.1%; in experiment [5] it was 31.5%; in experiment [6], 25.2%.
For the compound `O=c1n(-c2ccccc2)c(=O)n2n1C1C3C4C5C1C5C2C43` (stereo unspecified), the growth inhibition is -8.4% in experiment [1]; 8.95% in experiment [2]; 12.3% in experiment [3]; 5.85% in experiment [4]; 5% in experiment [5]; 12.8% in experiment [6].
`COc1ccc(CCC(O)c2ccccc2)cc1` (stereo unspecified): the growth inhibition was 25.7% in experiment [1]; 20.4% in experiment [2]; 3.65% in experiment [3]; 16.1% in experiment [4]; 19.3% in experiment [5]; 16.1% in experiment [6].
As to `CC(=O)OCCS(=O)(=O)c1c(Cl)c(Cl)c(Cl)c(Cl)c1Cl`, the growth inhibition was 95.7% (active) in experiment [1]; 97.4% (active) in experiment [2]; 98.9% (active) in experiment [3]; 93.8% (active) in experiment [4]; 95.7% (active) in experiment [5]; 97.8% (active) in experiment [6].
As for `CC(=O)Oc1ncnc2c1cnn2C`, the growth inhibition was -8.95% in experiment [1]; -1.65% in experiment [2]; -15.6% in experiment [3]; -38.6% in experiment [4]; 2.15% in experiment [5]; -3.3% in experiment [6].
For the compound `CCc1ccc2c(c1)C(=O)c1c(c(-c3ccccc3)c3ccccc3c1-c1ccccc1)C2=O`, the growth inhibition in experiment [1] was -5.95%; in experiment [2], -4.5%; in experiment [3], -6.4%; in experiment [4] it was -18.1%; in experiment [5] it was 13.8%; in experiment [6], 8.65%.
Regarding `CN1C(c2ccccc2)=C(C#N)C(=O)CC(c2ccco2)N1C` (stereo unspecified), the growth inhibition in experiment [1] was 4.3%; in experiment [2] it was -4.4%; in experiment [3], 4.65%; in experiment [4], 10.9%; in experiment [5] it was 11%; in experiment [6], 13.1%.
Turning to `Cc1cc(=O)[nH]n1-c1ccc([N+](=O)[O-])cc1`, the growth inhibition is 6.15% in experiment [1]; -2.4% in experiment [2]; 5.3% in experiment [3]; -9.8% in experiment [4]; -1.7% in experiment [5]; 14.8% in experiment [6].
With `CC(NCCNC(C)c1ccccc1)c1ccccc1` (stereo unspecified), the growth inhibition is 6.65% in experiment [1]; -22.3% in experiment [2]; -1.25% in experiment [3]; -35.1% in experiment [4]; 1.85% in experiment [5]; 8.45% in experiment [6].
In the case of `CCNCCNC(=O)c1ccc(I)cc1`, the growth inhibition in experiment [1] is -33.9%; in experiment [2], -7.2%; in experiment [3] it was -4.2%; in experiment [4] it was 6.65%; in experiment [5] it was -14.8%; in experiment [6], -10.8%.
